The values that follow come from the supplement of paper PMC10849652.

Targets with a hit are over-represented here; the source holds about 7,900 in all. About 0.6% of all pairs of compound and target were hits.

Sequence of UniProt Q6P1L5 (Q6P1L5 whole entry, looked up): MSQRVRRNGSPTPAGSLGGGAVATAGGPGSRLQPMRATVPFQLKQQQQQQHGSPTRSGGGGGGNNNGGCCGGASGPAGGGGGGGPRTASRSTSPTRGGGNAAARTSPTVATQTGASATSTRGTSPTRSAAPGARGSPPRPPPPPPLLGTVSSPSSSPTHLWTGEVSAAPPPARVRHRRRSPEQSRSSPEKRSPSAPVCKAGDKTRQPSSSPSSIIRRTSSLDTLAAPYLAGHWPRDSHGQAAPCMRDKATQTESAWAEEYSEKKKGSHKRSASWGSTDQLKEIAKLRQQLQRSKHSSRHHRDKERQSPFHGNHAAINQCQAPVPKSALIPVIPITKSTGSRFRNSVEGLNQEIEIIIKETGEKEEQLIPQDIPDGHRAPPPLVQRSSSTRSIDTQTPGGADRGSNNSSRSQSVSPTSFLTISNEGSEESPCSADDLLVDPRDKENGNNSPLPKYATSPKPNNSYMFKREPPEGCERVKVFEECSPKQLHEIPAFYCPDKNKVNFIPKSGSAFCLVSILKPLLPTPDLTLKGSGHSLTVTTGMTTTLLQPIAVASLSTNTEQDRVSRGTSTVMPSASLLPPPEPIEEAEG
Sequence of UniProt Q9NZJ5 (Q9NZJ5 whole entry, looked up): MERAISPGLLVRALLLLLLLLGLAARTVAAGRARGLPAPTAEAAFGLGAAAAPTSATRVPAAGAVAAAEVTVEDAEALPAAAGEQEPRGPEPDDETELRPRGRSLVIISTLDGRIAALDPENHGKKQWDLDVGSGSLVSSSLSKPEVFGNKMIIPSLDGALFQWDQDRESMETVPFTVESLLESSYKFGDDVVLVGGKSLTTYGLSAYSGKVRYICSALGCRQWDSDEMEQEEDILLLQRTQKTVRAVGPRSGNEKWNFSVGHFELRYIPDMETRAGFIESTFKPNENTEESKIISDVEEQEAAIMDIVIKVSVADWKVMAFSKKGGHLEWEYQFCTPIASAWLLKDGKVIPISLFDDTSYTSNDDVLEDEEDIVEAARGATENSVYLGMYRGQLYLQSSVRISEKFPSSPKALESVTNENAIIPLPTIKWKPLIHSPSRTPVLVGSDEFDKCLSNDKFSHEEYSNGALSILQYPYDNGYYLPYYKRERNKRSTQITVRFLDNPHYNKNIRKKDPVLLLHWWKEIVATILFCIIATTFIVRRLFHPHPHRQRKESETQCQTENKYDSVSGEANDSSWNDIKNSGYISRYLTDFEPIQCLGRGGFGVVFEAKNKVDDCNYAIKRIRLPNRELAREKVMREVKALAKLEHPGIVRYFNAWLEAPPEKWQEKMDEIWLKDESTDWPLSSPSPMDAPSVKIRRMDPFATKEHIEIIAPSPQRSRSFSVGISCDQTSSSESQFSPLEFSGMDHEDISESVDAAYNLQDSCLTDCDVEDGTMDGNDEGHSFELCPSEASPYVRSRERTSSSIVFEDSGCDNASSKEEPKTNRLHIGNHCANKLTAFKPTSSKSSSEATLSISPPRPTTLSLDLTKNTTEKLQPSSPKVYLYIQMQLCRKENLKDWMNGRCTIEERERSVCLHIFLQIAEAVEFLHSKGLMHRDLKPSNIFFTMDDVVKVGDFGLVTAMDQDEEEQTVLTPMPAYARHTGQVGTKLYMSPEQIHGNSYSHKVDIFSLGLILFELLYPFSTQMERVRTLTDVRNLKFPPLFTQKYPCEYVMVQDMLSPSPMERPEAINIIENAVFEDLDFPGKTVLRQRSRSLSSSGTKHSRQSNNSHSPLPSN
Sequence of UniProt Q96RI0 (Q96RI0 whole entry, looked up): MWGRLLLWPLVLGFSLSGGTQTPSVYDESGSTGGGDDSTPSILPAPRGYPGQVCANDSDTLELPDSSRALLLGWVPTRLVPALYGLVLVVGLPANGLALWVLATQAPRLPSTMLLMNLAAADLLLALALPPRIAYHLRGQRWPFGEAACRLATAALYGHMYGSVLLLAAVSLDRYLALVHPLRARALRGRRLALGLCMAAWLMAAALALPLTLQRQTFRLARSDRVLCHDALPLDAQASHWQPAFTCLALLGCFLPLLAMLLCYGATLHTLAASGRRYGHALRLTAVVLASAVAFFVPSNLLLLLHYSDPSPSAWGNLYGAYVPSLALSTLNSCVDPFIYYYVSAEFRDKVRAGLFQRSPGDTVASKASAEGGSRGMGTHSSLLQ
Sequence of UniProt Q9H777 (Q9H777 whole entry, looked up): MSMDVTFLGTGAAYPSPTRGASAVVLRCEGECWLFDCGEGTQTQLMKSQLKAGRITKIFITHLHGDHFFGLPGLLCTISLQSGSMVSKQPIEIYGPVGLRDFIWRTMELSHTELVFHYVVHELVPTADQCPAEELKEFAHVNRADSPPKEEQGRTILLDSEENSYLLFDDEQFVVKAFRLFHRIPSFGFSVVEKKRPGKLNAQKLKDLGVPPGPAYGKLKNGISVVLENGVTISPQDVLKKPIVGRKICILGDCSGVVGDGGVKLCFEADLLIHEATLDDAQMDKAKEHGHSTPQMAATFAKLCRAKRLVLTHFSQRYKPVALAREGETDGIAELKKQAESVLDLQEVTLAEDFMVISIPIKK
Sequence of UniProt O00418 (O00418 whole entry, looked up): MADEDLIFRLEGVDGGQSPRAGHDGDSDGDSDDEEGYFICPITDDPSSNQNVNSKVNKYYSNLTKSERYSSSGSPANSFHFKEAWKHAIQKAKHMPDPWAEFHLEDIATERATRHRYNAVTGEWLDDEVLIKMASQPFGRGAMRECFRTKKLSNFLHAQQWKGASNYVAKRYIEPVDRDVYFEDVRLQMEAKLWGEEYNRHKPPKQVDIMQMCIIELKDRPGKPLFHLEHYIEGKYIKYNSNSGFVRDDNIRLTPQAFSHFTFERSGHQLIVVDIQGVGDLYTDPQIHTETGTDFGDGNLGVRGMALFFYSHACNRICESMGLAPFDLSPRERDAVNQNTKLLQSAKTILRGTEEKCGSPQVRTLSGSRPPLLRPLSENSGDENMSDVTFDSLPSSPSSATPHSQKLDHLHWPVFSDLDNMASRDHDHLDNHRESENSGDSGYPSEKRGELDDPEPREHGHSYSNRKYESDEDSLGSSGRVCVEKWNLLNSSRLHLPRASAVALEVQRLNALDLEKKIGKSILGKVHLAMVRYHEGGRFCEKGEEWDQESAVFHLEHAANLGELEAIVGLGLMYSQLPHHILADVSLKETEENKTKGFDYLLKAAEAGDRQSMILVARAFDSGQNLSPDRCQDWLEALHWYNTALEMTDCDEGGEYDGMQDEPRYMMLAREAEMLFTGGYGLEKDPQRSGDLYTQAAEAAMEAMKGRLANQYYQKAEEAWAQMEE
Sequence of UniProt P32519 (P32519 whole entry, looked up): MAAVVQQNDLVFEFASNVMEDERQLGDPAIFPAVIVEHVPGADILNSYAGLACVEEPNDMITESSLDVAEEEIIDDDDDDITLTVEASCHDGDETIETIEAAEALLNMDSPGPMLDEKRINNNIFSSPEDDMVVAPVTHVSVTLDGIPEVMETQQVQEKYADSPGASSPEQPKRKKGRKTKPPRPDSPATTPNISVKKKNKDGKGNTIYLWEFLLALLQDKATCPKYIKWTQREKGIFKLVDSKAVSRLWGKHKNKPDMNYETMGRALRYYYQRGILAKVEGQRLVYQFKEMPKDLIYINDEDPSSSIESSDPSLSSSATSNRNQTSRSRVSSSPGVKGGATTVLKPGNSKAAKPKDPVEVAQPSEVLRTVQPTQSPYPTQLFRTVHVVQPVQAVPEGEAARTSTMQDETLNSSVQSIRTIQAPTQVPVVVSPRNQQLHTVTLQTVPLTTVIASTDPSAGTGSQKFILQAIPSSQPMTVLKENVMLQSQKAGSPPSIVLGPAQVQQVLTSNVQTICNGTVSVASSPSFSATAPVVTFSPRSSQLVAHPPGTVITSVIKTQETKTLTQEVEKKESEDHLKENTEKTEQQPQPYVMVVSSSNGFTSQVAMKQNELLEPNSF
Sequence of UniProt Q6UX07 (Q6UX07 whole entry, looked up): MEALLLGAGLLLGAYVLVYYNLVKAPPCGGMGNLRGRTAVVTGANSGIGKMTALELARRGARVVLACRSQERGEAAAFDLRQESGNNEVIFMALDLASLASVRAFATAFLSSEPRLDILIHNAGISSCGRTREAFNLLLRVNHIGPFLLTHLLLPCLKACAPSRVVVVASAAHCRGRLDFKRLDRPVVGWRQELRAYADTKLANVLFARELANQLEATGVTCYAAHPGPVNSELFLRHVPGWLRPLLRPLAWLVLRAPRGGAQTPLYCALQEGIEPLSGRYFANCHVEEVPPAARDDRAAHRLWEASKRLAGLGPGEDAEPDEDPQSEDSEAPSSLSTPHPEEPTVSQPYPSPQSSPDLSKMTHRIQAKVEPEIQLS
Sequence of UniProt A1L3X0 (A1L3X0 whole entry, looked up): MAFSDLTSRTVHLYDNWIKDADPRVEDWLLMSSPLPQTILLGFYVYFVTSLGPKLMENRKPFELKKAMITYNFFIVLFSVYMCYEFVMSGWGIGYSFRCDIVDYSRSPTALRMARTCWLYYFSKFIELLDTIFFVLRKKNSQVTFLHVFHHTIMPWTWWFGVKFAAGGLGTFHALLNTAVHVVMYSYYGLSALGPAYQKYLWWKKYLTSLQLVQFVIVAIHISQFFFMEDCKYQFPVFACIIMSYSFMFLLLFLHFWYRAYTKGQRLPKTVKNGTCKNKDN
Sequence of UniProt P80370 (P80370 whole entry, looked up): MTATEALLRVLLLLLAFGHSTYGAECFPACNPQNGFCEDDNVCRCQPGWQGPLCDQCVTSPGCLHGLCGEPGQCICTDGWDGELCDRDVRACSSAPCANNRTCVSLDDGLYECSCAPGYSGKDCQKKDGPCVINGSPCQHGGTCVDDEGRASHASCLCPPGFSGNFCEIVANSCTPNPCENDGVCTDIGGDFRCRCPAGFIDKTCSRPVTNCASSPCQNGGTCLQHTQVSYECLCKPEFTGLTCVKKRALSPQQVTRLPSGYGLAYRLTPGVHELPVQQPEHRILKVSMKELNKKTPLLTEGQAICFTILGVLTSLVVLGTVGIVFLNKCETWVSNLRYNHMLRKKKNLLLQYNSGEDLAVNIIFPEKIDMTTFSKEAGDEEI
Sequence of UniProt Q96DA6 (Q96DA6 whole entry, looked up): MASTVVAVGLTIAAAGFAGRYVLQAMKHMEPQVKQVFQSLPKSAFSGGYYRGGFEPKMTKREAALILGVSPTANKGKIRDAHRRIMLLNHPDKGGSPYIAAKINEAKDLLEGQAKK

Compound in this experiment: c1ccc([C@@H]2C[C@H]2NC2CCNCC2)cc1
The experiment can be described thus: log2 fold change, soluble protein after heating vs DMSO (PISA); higher = thermal stabilisation; K562 cells, 10 uM, 30 min; active = over 0.2 and 3.5 SD of the protein, either way, in both replicates (recomputed). The method, boiled down:
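K562 cells (2×10^6 cells/mL) were treated with 10 μM compound for 30 min, and aliquots were heated for 3 min over 48°C-58°C. Pooled aliquots were extracted in PBS with 0.5% NP-40 at 4°C, and the supernatant after 21,000xg for 90 min was measured by TMTpro 16plex LC-MS/MS with channel sums equalised. Reported thermal stability, relative to control samples and from duplicates, is a log2 fold change.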
Regarding F2RL3 (UniProt Q96RI0), the log2 fold change was 0.032 (inactive).

Consider DNAJC19 (UniProt Q96DA6), for which the log2 fold change is -0.041 (inactive).

With CTSS (UniProt P25774), the log2 fold change was 0.037 (inactive).

As for DCP2 (UniProt Q8IU60), the log2 fold change is 0.068 (inactive).

For DLK1 (UniProt P80370), the log2 fold change was 0.051 (inactive).

Take CYB561A3 isoform 2 (UniProt Q8NBI2): the log2 fold change is 0.002 (inactive).

For the target EEF2K (UniProt O00418), the log2 fold change is -0.082 (inactive).

Regarding CWF19L2 (UniProt Q2TBE0), the log2 fold change was 0.135 (inactive).

Regarding EDRF1 (UniProt Q3B7T1), the log2 fold change was -0.061 (inactive).

ELOVL7 (UniProt A1L3X0): the log2 fold change is -0.01 (inactive).

DNAL1 (UniProt Q4LDG9): the log2 fold change was 0.03 (inactive).

Take DBNL (UniProt Q9UJU6): the log2 fold change is -0.099 (inactive).

For the target EIF4G1 (UniProt Q04637), the log2 fold change was -0.028 (inactive).

With DDX27 (UniProt Q96GQ7), the log2 fold change was -0.046 (inactive).

For FAM117B (UniProt Q6P1L5), the log2 fold change is -0.024 (inactive).

Take ELF1 (UniProt P32519): the log2 fold change is 0.007 (inactive).

As for DYRK1A isoform 2 (UniProt Q13627), the log2 fold change was 0.011 (inactive).

For the target DHRS13 (UniProt Q6UX07), the log2 fold change was -0.14 (inactive).

Regarding DNM2 isoform 4 (UniProt P50570), the log2 fold change was -0.022 (inactive).

Regarding DYNC1I2 isoform 2 (UniProt Q13409), the log2 fold change is 0.14 (inactive).

For the target EIF2AK3 (UniProt Q9NZJ5), the log2 fold change was 0.059 (inactive).

On to EHBP1 (UniProt Q8NDI1), for which the log2 fold change is 0.229 (inactive).

Take ELAC1 (UniProt Q9H777): the log2 fold change is 0.059 (inactive).
